Test results taken from PubChem BioAssay AID1159580 (chemical genetic matrix, 2015).
Out of some 5,500 compounds screened, about 2,000 (36%) were called active. Another 18% or so got no clear call; they are omitted. Cut-off read from the data, not from the text of the source: active = normalized growth mostly below about 0.91 (no sharp cut-off); inconclusive = no clear call, values can overlap the other calls; inactive = mostly above about 0.92. This is one part of the list.

Test: chemical genetic growth profiling, strain panel (AID 1159580);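 note: tested at 20 µM; growth read once vehicle control cultures reached saturation at 30 °C; 1 = growth at the plate median or of vehicle wells; lower values mean less growth of the strain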
Settings: S. cerevisiae deletion strains, growth OD
[1] = locus YAL040C, strain CLN3, stronger effect = lower value
[2] = locus YCL061C, strain MRC1 (second series), stronger effect = lower value
[3] = locus YER002W, strain NOP16, stronger effect = lower value
[4] = locus YGR229C, strain SMI1, stronger effect = lower value
[5] = locus YMR307W, strain GAS1, stronger effect = lower value
[6] = locus YNL175C, strain NOP13, stronger effect = lower value
[7] = locus YNL197C, strain WHI3, stronger effect = lower value
[8] = locus YNL224C, strain SQS1, stronger effect = lower value
[9] = locus YOR083W, strain WHI5 (second series), stronger effect = lower value
[10] = locus YNL153C, strain GIM3, stronger effect = lower value

Measured: normalized growth

CNCC(O)c1ccc(O)c(O)c1 (stereo not drawn)
inactive: [1] 1.08 | [2] 1 | locus YDR363W, strain ESC2, stronger effect = lower value 1.01 | [3] 1 | locus YGR078C, strain PAC10, stronger effect = lower value 1.02 | [4] 0.982 | locus YJR075W, strain HOC1, stronger effect = lower value 1 | locus YMR263W, strain SAP30, stronger effect = lower value 1.01 | [5] 1 | [6] 0.994 | [7] 0.998 | [8] 1.02 | [9] 1.02

CCOC(=O)C12CC1/C(=N\O)c1ccccc1O2 (stereo not drawn)
inactive: locus YAL013W, strain DEP1, stronger effect = lower value 0.998 | [1] 1.05 | [2] 0.995 | [3] 1.02 | [4] 0.991 | [10] 1.02 | [6] 1.02 | [7] 1.02 | [8] 1 | [9] 1.02

CCOC(=O)C(=O)C1(C(=O)OCC)Oc2cc(OC)cc(OC)c2C(=O)C1c1ccccc1 (stereo not drawn)
active: locus YBR021W, strain FUR4, stronger effect = lower value 0.818 | locus YGL167C, strain pmr1, stronger effect = lower value 0.911 | locus YJL129C, strain trk1, stronger effect = lower value 0.862 | locus YKR091W, strain srl3, stronger effect = lower value 0.929 | locus YLR330W, strain CHS5, stronger effect = lower value 0.906 | locus YLR418C, strain cdc73, stronger effect = lower value 0.804 | locus YNL071W, strain lat1, stronger effect = lower value 0.915 | locus YNL307C, strain MCK1, stronger effect = lower value 0.888 | locus YOR290C, strain snf2, stronger effect = lower value 0.863
inactive: locus YAL021C, strain ccr4, stronger effect = lower value 0.981 | locus YAL026C, strain drs2, stronger effect = lower value 0.96 | locus YAL030W, strain snc1, stronger effect = lower value 0.96 | locus YBL061C, strain skt5, stronger effect = lower value 0.951 | locus YBR009C, strain hhf1, stronger effect = lower value 0.908 | locus YBR023C, strain chs3, stronger effect = lower value 0.954 | locus YBR171W, strain sec66, stronger effect = lower value 0.939 | locus YBR229C, strain ROT2, stronger effect = lower value 0.986 | locus YBR231C, strain swc5, stronger effect = lower value 0.961 | locus YBR279W, strain paf1, stronger effect = lower value 0.965 | locus YCL011C, strain gbp2, stronger effect = lower value 0.925 | locus YCL016C, strain dcc1, stronger effect = lower value 0.972 | locus YCL029C, strain bik1, stronger effect = lower value 0.989 | locus YCL061C, strain MRC1, stronger effect = lower value 0.938 | locus YCL069W, strain vba3, stronger effect = lower value 0.96 | locus YCR088W, strain abp1, stronger effect = lower value 0.967 | locus YDL005C, strain med2, stronger effect = lower value 0.961 | locus YDL035C, strain GPR1, stronger effect = lower value 0.967 | locus YDL040C, strain nat1, stronger effect = lower value 0.961 | locus YDL074C, strain BRE1, stronger effect = lower value 0.913 | locus YDL101C, strain DUN1, stronger effect = lower value 0.959 | locus YDL185W, strain tfp1, stronger effect = lower value 0.969 | locus YDL192W, strain arf1, stronger effect = lower value 0.945 | locus YDR001C, strain nth1, stronger effect = lower value 0.947 | locus YDR069C, strain doa4, stronger effect = lower value 0.967 | locus YDR101C, strain arx1, stronger effect = lower value 0.955 | locus YDR137W, strain rgp1, stronger effect = lower value 0.904 | locus YDR159W, strain sac3, stronger effect = lower value 0.928 | locus YDR162C, strain NBP2, stronger effect = lower value 0.987 | locus YDR195W, strain ref2 1.01 | locus YDR297W, strain sur2, stronger effect = lower value 0.949 | locus YDR318W, strain mcm21, stronger effect = lower value 0.936 | locus YDR334W, strain swr1, stronger effect = lower value 0.965 | locus YDR335W, strain msn5, stronger effect = lower value 0.971 | locus YDR388W, stronger effect = lower value 0.968 | locus YDR392W, strain spt3, stronger effect = lower value 0.767 | locus YDR502C, strain sam2, stronger effect = lower value 0.928 | locus YEL003W, strain gim4, stronger effect = lower value 0.948 | locus YEL037C, strain rad23, stronger effect = lower value 0.964 | locus YEL061C, strain CIN8 (second series), stronger effect = lower value 0.929 | locus YEL061C, strain CIN8, stronger effect = lower value 0.99 | locus YER015W, strain faa2, stronger effect = lower value 0.952 | locus YER016W, strain bim1, stronger effect = lower value 0.976 | locus YER110C, stronger effect = lower value 0.953 | locus YER111C, strain swi4, stronger effect = lower value 0.946 | locus YER155C, strain BEM2 (second series), stronger effect = lower value 0.875 | locus YER155C, strain BEM2, stronger effect = lower value 0.966 | locus YER167W, strain BCK2, stronger effect = lower value 0.97 | locus YFR010W, strain ubp6, stronger effect = lower value 0.956 | locus YGL078C, strain dbp3, stronger effect = lower value 0.938 | locus YGL086W, strain mad1, stronger effect = lower value 0.942 | locus YGL173C, strain kem1, stronger effect = lower value 0.947 | locus YGL227W, strain vid30, stronger effect = lower value 0.926 | locus YGL240W, strain doc1, stronger effect = lower value 0.911 | locus YGL248W, strain PDE1, stronger effect = lower value 0.945 | locus YGL253W, strain hxk2, stronger effect = lower value 0.972 | locus YGR135W, strain pre9, stronger effect = lower value 0.915 | locus YGR252W, strain gcn5, stronger effect = lower value 0.791 | locus YHR013C, strain ard1, stronger effect = lower value 0.95 | locus YHR027C, strain rpn1, stronger effect = lower value 0.987 | locus YHR030C, strain SLT2, stronger effect = lower value 0.993 | locus YHR079C, strain IRE1 (second series), stronger effect = lower value 0.961 | locus YHR094C, strain hxt1, stronger effect = lower value 0.951 | locus YHR129C, strain ARP1, stronger effect = lower value 0.966 | locus YHR142W, strain chs7, stronger effect = lower value 0.95 | locus YHR200W, strain rpn10, stronger effect = lower value 0.942 | locus YIL066C, strain RNR3, stronger effect = lower value 0.983 | locus YIL073C, strain SPO22, stronger effect = lower value 0.929 | locus YIL125W, strain kgd1, stronger effect = lower value 0.971 | locus YIR030C, strain dcg1, stronger effect = lower value 0.962 | locus YJL092W, strain hpr5, stronger effect = lower value 0.941 | locus YJL095W, strain BCK1 (second series), stronger effect = lower value 0.973 | locus YJL095W, strain BCK1, stronger effect = lower value 0.907 | locus YJL115W, strain asf1, stronger effect = lower value 0.979 | locus YJL134W, strain LCB3, stronger effect = lower value 0.989 | locus YJL154C, strain vps35, stronger effect = lower value 0.968 | locus YJL164C, strain tpk1, stronger effect = lower value 0.95 | locus YJL166W, strain qcr8, stronger effect = lower value 0.926 | locus YJL168C, strain set2, stronger effect = lower value 0.966 | locus YJL187C, strain SWE1 (second series), stronger effect = lower value 0.948 | locus YJL187C, strain SWE1, stronger effect = lower value 0.953 | locus YJR043C, strain POL32, stronger effect = lower value 0.998 | locus YKL009W, strain mrt4, stronger effect = lower value 0.899 | locus YKL068W, stronger effect = lower value 0.955 | locus YKL085W, strain MDH1 (second series), stronger effect = lower value 0.959 | locus YKL085W, strain MDH1, stronger effect = lower value 0.959 | locus YKL160W, strain elf1, stronger effect = lower value 0.966 | locus YKL190W, strain CNB1, stronger effect = lower value 0.989 | locus YKR001C, strain vps1, stronger effect = lower value 0.958 | locus YKR026C, strain gcn3, stronger effect = lower value 0.932 | locus YLL001W, strain dnm1, stronger effect = lower value 0.964 | locus YLL026W, stronger effect = lower value 0.969 | locus YLL041C, strain sdh2, stronger effect = lower value 0.966 | locus YLR027C, strain aat2, stronger effect = lower value 0.95 | locus YLR039C, strain RIC1, stronger effect = lower value 0.983 | locus YLR058C, strain SHM2, stronger effect = lower value 0.959 | locus YLR102C, strain apc9, stronger effect = lower value 0.962 | locus YLR221C, strain rsa3, stronger effect = lower value 0.91 | locus YLR258W, strain gsy2, stronger effect = lower value 0.959 | locus YLR262C, strain YPT6 (second series), stronger effect = lower value 0.906 | locus YLR262C, strain YPT6, stronger effect = lower value 0.978 | locus YLR268W, strain sec22, stronger effect = lower value 0.955 | locus YLR320W, strain mms22, stronger effect = lower value 0.889 | locus YLR342W, strain FKS1, stronger effect = lower value 0.919 | locus YLR357W, strain rsc2, stronger effect = lower value 0.916 | locus YLR370C, strain arc18, stronger effect = lower value 0.938 | locus YLR371W, strain rom2, stronger effect = lower value 0.962 | locus YLR384C, strain iki3, stronger effect = lower value 0.95 | locus YML016C, strain PPZ1, stronger effect = lower value 0.989 | locus YML032C, strain rad52, stronger effect = lower value 0.961 | locus YML120C, strain ndi1, stronger effect = lower value 0.919 | locus YML124C, strain tub3, stronger effect = lower value 0.94 | locus YMR058W, strain fet3, stronger effect = lower value 0.946 | locus YMR078C, strain ctf18, stronger effect = lower value 0.94 | locus YMR125W, strain sto1, stronger effect = lower value 0.979 | locus YMR129W, stronger effect = lower value 0.936 | locus YMR205C, strain PFK2, stronger effect = lower value 0.877 | locus YMR223W, strain ubp8, stronger effect = lower value 0.949 | locus YMR231W, strain pep5, stronger effect = lower value 0.988 | [5] 0.949 | locus YNL067W, strain RPL9B, stronger effect = lower value 0.965 | [10] 0.986 | locus YNL209W, strain ssb2, stronger effect = lower value 0.972 | locus YNL233W, strain BNI4, stronger effect = lower value 0.917 | locus YNL248C, strain rpa49, stronger effect = lower value 0.986 | locus YNL250W, strain rad50, stronger effect = lower value 0.96 | locus YNL271C, strain bni1, stronger effect = lower value 0.976 | locus YNL298W, strain CLA4, stronger effect = lower value 0.965 | locus YNL322C, strain KRE1 (second series), stronger effect = lower value 0.948 | locus YNL322C, strain KRE1, stronger effect = lower value 0.983 | locus YNR049C, strain mso1, stronger effect = lower value 0.966 | locus YNR052C, strain pop2, stronger effect = lower value 0.985 | locus YOL012C, strain htz1 1.05 | locus YOL147C, strain pex11, stronger effect = lower value 0.94 | locus YOR001W, strain rrp6, stronger effect = lower value 0.987 | locus YOR061W, strain CKA2, stronger effect = lower value 1 | locus YOR069W, strain VPS5, stronger effect = lower value 0.979 | locus YOR070C, strain gyp1, stronger effect = lower value 0.968 | locus YOR080W, strain dia2, stronger effect = lower value 0.965 | locus YOR083W, strain WHI5, stronger effect = lower value 0.956 | locus YOR106W, strain vam3, stronger effect = lower value 0.974 | locus YOR136W, strain idh2, stronger effect = lower value 0.962 | locus YOR144C, strain elg1, stronger effect = lower value 0.959 | locus YOR184W, strain ser1, stronger effect = lower value 0.876 | locus YOR265W, strain rbl2, stronger effect = lower value 0.964 | locus YOR270C, strain vph1, stronger effect = lower value 0.878 | locus YOR316C, strain cot1, stronger effect = lower value 0.963 | locus YPL051W, strain arl3, stronger effect = lower value 0.984 | locus YPL078C, strain atp4, stronger effect = lower value 0.964 | locus YPL106C, strain sse1, stronger effect = lower value 0.943 | locus YPL240C, strain hsp82, stronger effect = lower value 0.968 | locus YPR119W, strain clb2, stronger effect = lower value 0.946 | locus YPR141C, strain kar3, stronger effect = lower value 0.951 | locus YPR163C, strain tif3, stronger effect = lower value 0.97 | locus YPR167C, strain met16, stronger effect = lower value 0.929 | strain wtn01, stronger effect = lower value 0.945
